Only some compounds are listed: those with a hit (about 1.2% of all), similar ones and a draw of the others.
gsp agonist – qHTS for Agonist of gsp, the Etiologic Mutation Responsible for Fibrous Dysplasia/McCune-Albright Syndrome: qHTS. gsp mutant cells, cAMP HTRF, 30 min. Potency, µM (series often up to 76.9 µM), actives largely listed as activators. 340,000 tested, 0.13% active. AID 624287, 2012; active = well fitted activation curve with a large enough effect; inconclusive = small, poorly fitted or top-dose-only effect, or another doubt; inactive = no such curve, though single readings can be large or run the other way; cell line not stated here;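 also: phosphodiesterase inhibitor Ro 20-1724 added with compounds to block cAMP breakdown; nearly all actives have a fitted effect of over 60% in size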
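Cells in DMEM/10% FBS with G418 were pretreated with compounds in DMSO plus […] (300 uM stock) for 30 min at 37C. cAMP was measured by HTRF (cAMP-d2 plus anti-cAMP antibody-K) after 30 min at room temperature.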
gsp antagonist – qHTS for Antagonists of gsp, the Etiologic Mutation Responsible for Fibrous Dysplasia/McCune-Albright Syndrome: qHTS | gsp-mutant cells, cAMP HTRF, 30 min | AID 624288, 2012 | 340,000 tested, 0.4% active | Potency, µM (series often up to 76.9 µM), hits mostly inhibitors; calls by dose curve; cell line not stated here;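 also: intracellular cAMP measured with PDE inhibitor Ro 20-1724 present during compound exposure; nearly all actives have a fitted effect of over 65% in size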
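Cells, 2000/well, grown 16–24 h in DMEM 10% FBS with 0.5 mg/ml G418, then compounds plus […] (300 uM addition stock), 30 min at 37C. cAMP read by HTRF (cAMP-d2 and anti-cAMP antibody-K in lysis buffer) after 30 min RT.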
RXFP1 ag – qHTS Assay for Agonists of the Relaxin Receptor RXFP1 | Relaxin receptor 1 (Homo sapiens), Q9HBX9 | HEK293T-RXFP1 cAMP TR-FRET, 30 min; response scale: percent of porcine relaxin response, buffer zero | 370,000 tested, 0.3% active | Potency, µM (top dose mostly 57.5 µM), hits mostly activators; active = well fitted activation curve with a large enough effect; inconclusive = small, poorly fitted or top-dose-only effect; also: nearly all actives have a fitted effect of over 60% in size
Target sequence (Q9HBX9 whole entry, looked up): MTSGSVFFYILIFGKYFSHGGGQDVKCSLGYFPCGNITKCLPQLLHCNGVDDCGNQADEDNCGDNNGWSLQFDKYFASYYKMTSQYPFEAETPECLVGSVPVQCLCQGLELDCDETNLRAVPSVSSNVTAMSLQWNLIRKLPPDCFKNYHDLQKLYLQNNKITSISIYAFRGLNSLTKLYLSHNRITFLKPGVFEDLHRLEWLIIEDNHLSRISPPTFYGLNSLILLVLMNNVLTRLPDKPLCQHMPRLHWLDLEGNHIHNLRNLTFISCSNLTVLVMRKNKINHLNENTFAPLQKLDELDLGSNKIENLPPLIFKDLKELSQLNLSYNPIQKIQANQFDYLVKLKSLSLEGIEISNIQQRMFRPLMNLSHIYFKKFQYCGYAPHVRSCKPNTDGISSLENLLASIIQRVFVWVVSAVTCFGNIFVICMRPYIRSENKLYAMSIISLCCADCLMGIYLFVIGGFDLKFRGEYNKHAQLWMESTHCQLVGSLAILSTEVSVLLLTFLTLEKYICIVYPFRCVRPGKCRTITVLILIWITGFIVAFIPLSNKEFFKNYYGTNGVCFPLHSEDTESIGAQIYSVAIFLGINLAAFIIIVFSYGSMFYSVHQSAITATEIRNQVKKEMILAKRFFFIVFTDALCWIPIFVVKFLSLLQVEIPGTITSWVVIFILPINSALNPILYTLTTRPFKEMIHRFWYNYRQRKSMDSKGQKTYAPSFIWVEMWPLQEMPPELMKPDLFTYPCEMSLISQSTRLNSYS
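cAMP rise read by TR-FRET after 30 min, 37C compound exposure (up to 58 uM) in RXFP1-transfected HEK293 cells with Ro 20174 present. EC50 from Hill-equation fits, with 29 nM porcine relaxin as 100% and buffer as basal.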
Akt phos inh – HTS Assay for Inhibitors of Akt Phophorylation: Primary Screen. 360,000 tested, 0.32% active. Neuro2A IGF-stimulated pAkt S473 HTRF, 20 min; stronger effect = lower value. activity change, % for hits at 50 µM; in the data active = activity change below about -80%; inconclusive = mostly about -51% to -80%
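Neuro2A cells (4,500/well, DMEM with 0.5% FBS) were treated with compound at a single 50 µM final concentration, stimulated with 6 nM IGF for 20 min at 37 °C, and lysed. Phospho-Akt Ser473 was read by HTRF as 665/615 ratio ×10^4.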
RXFP1 antag – qHTS Assay for Antagonists of the Relaxin Receptor RXFP1. Relaxin receptor 1 (Homo sapiens), Q9HBX9. HEK293-RXFP1, relaxin-stimulated cAMP HTRF, 30 min; stronger effect = lower value. activity change, negative = inhibition, % at 57.5 µM. 350,000 tested, 0.59% active. AID 1259400, 2018;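 active = activity change of -60% or lower, but not beyond a set lower limit; inconclusive = change between -60% and -40%, or beyond the set limit; inactive = change above -40%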
Hits are given with their value; - = inactive; ? = inconclusive; . = not tested or not shown; [ ] = remark or other dose.

SMILES | gsp agonist | gsp antagonist | RXFP1 ag | Akt phos inh | RXFP1 antag
CC1CCN(S(=O)(=O)c2cc(C(=O)Nc3ccc(Br)cc3F)n(C)c2)CC1 | . | . | - | . | .
O=C(COc1ccc2ccccc2c1)N1CCN(C(=O)c2ccco2)CC1 | -[15.4 µM] | - | - | - | -84
O=C(Nc1cccc(/C=C/c2ccccn2)c1)c1ccc(-n2cncn2)c([N+](=O)[O-])c1 | -[15.4 µM] | 40µM | - | - | -
Cc1ccc(C)c(NC(=O)C(Cc2ccccc2)N2Cc3ccccc3C2=O)c1 (centres undefined) | . | . | - | . | -
CCC(C)NC(=O)Cn1cnc2sc(C)c(S(=O)(=O)N3CCN(c4ncccn4)CC3)c2c1=O (centres undefined) | - | - | - | - | -
O=C(CCCn1c(=S)[nH]c2ccccc2c1=O)N1CCCCC1 | - | - | - | - | ?
Cc1cc(C)n2nc(C(=O)Nc3ccc4c(c3)OCO4)nc2n1 | ? | - | - | - | -
O=C(COC(=O)c1cccnc1SCC(=O)NCc1ccccc1)NCc1ccccc1 | ? | - | ? | -89% | -
Cc1ccccc1C(=O)NCc1nc2cccnc2n1Cc1ccccc1 | . | . | - | . | -
COc1ccc(OC)c(/C=C2\SC(=S)N(NS(=O)(=O)c3ccc(C)cc3)C2=O)c1 | - | ? | - | - | ?
CCC(C)S(=O)(=O)c1oc(-c2cccs2)nc1S(=O)(=O)c1ccccc1 (centres undefined) | . | . | - | . | -79
CCC(C)(C)c1ccc(CC(C)CN2C[C@@H](C)O[C@@H](C)C2)cc1 (some centres undefined) | . | . | . | . | -
CCOc1ccc(NC(=O)CSc2ccc3nnc(-c4cccnc4)n3n2)cc1 | ? | - | 25.1µM | - | -
CCOC(=O)C(/C=N/c1cc(C)nn1-c1ccccc1)=C(\C)O | ? | - | - | -110% | -
O=C(NCc1ccncc1)C(=O)Nc1nc(C23CC4CC(CC(C4)C2)C3)cs1 | - | 45µM | - | - | ?
O=C(Nc1nc2n(n1)C(c1ccc(F)cc1)C=C(c1ccc(Cl)cc1)N2)c1ccc([N+](=O)[O-])cc1 (centres undefined) | . | . | - | . | -
COc1ccc(NC(=O)CSc2nnnn2C2CCCCC2)cc1 | - | - | - | - | -78.4
Cc1ccc(NC(=O)C2CCCN(S(=O)(=O)c3cccc4cccnc34)C2)c(C)c1 (centres undefined) | . | . | - | . | -
COc1ccc(-c2csc(Nc3ccccn3)n2)cc1OC | -[15.4 µM] | - | - | - | -83.6
O=C(N/N=C/c1ccc(Cl)s1)c1ccccc1[N+](=O)[O-] | -[15.4 µM] | - | - | - | -
COC(CNC(=O)c1cnn2c(C)c(Cc3ccccc3)c(C)nc12)OC | -[15.4 µM] | - | - | - | -
CC(=O)N1c2nc(-c3ccco3)nn2C2(CCCCC2)[C@@H]2CCCC[C@@H]21 | . | . | - | . | -
CCOc1ccc(/C=C(\C#N)C(=O)c2c(C)[nH]c3ccccc23)cc1OC | -[15.4 µM] | ? | - | - | -63
CC(C)CC(C(=O)O)C(C)CC(=O)Nc1ccn(-c2ccccc2)n1 (centres undefined) | - | - | - | -108% | -
CCCCN(CCCC)C(C(N)=O)c1ccc(OC)cc1 (centres undefined) | . | . | . | . | -
SMILES | gsp agonist | gsp antagonist | RXFP1 ag | Akt phos inh | RXFP1 antag
CC1CCN(Cc2cnc(Cl)s2)CC1 | - | - | - | - | -
C=CCSC1=Nc2sccc2C2=NC(=O)CN12 | 20µM | - | - | - | -
CC(=O)N(Cc1cc(=O)[nH]c2ccccc12)c1ccc(C)cc1 | - | - | - | - | -
C=CC[n+]1c(-c2ccc(Cl)cc2Cl)csc1Nc1c(C)n(C)n(-c2ccccc2)c1=O | - | ? | - | - | -68
Cc1cccc(NC(=O)c2cc3c(=O)n(Cc4ccco4)ccc3nc2C)c1 | . | . | - | . | -
Cc1ccc2oc(-c3cccc(NC(=O)c4sc5c([N+](=O)[O-])cccc5c4Cl)c3)nc2c1 | . | . | - | . | -
Cc1cc2c(cc1C)-c1c(ssc1=Nc1ccc(S(N)(=O)=O)cc1)C(C)(C)N2 | - | ? | - | - | -
COC(=O)c1c(NC(NC(=O)C(C)C)C(Cl)(Cl)Cl)sc2c1CCC2 (centres undefined) | - | - | - | - | -60
Cc1ccc(-n2ncc3c(N4CCCCCC4)ncnc32)cc1C | . | . | - | . | -
Cn1c2c(c(=O)n3ncnc13)CCCC2 | -[15.4 µM] | - | 22µM | - | -
CCOC(=O)c1ccc(N2CCN(c3ccccc3F)CC2)c(NC(=O)Nc2ccc(Cl)c(Cl)c2)c1 | . | . | - | . | -
COc1ccccc1C(=O)Nc1ccccc1OCc1cc(=O)n2ccccc2n1 | . | . | - | . | -
COc1cccc(-n2nnc3c(=O)n(CC(=O)NCC4CCCO4)cnc32)c1 (centres undefined) | 11µM | - | - | - | -
Oc1ccccc1N=N/C(=N/Nc1ccccc1O)c1ccccc1 | . | - | - | - | .
Cc1ccc(S(=O)(=O)N(C)CC(O)Cn2c3ccccc3c3ccccc32)cc1 (centres undefined) | - | - | - | -114% | -
CC(C)OC(=O)CNc1n[nH]c(=S)[nH]c1=O | -[15.4 µM] | . | 5µM | - | -
O=C(c1cccc(NS(=O)(=O)c2ccccc2)c1)N1CCCC1 | - | - | - | - | -
O=C(CSc1nc2c(oc3ccccc32)c(=O)n1-c1ccccc1)Nc1ccc(F)c(Cl)c1 | . | . | - | . | .
CCCCCCSc1cc(-c2nc3cc(C)ccn3c2NCCCC)ccc1OC | . | - | - | - | .
O=C(O)c1ccc(Cn2c(SCc3cc(=O)n4cc(Br)ccc4n3)nc3ccsc3c2=O)cc1 | . | . | 16µM | . | .
CCCCSc1ncnc2c1c(-c1ccccc1)cn2-c1cccc(F)c1 | . | . | - | . | -
CC1CCCN(Cc2cnc(Cl)s2)C1 (centres undefined) | - | - | - | -108% | -
COc1ccc(C2C(C(=O)N3CCN(c4ccccc4F)CC3)c3ccccc3C(=O)N2C)cc1 (centres undefined) | - | - | - | -128.7% | -
Cc1ccc2onc(CNC(=O)NCc3ccccc3)c2c1 | . | . | - | . | -
Cc1cccc(Nc2nc(N)c([N+](=O)[O-])c(N3CCC(C)CC3)n2)c1 | -[15.4 µM] | - | - | - | -69
SMILES | gsp agonist | gsp antagonist | RXFP1 ag | Akt phos inh | RXFP1 antag
NC(=S)N/N=C/c1ccc(-n2nncc2-c2ccc(Cl)cc2)cc1 | - | - | - | - | -73.3
Oc1ccc(CNc2cccc(C(F)(F)F)c2)c2cccnc12 | . | . | - | . | .
CCOc1ccccc1CNCc1cccn1-c1nnc(N2CCN(c3ccccc3)CC2)s1 | . | . | - | . | -
COc1ccc(-n2c(SCC(=O)Nc3ccccc3)nc(O)cc2=O)cc1 | - | - | - | - | -
O=C(COC(=O)c1ccc(NS(=O)(=O)c2cccs2)cc1)Nc1nc2c(F)c(F)c(F)cc2s1 | -[15.4 µM] | - | - | - | -61.5
O=C(O)CCC(=O)Nc1ccc(C(=O)OCC(=O)c2ccc(Cl)cc2Cl)cc1 | - | - | - | - | -67
CCOC(=O)c1cnc2c(OC)cccc2c1N1CCN(c2ccc(OC)cc2)CC1 | - | - | - | -128% | -

Assay outcomes from PubChem.
